Experimental findings from PubChem BioAssay (NCI) are described below.

About 83,000 compounds went through this panel and 20% of them were active in at least one assay; those are over-represented in the sample as a whole.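 Cells were grown in 96-well plates and exposed to the test compound at a single concentration for 48 hours; results are reported as percent growth, with values below 10 considered active.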 Values without a mark were called inactive. Active and inactive are the calls of the source.

In this test the test system is MDA-MB-468 breast. In words: NCI-60 one-dose screen, 48 h (100 = growth as untreated, 0 = no growth, -100 = all killed). As to conditions: 10 µM unless noted.
Turning to `N#CCC1CCCC1`, the growth is 97.4%. For `CCCCCCCCSc1ncnc2c1ncn2CO`, the growth was 11.9%.

In the case of `O=C(/C=C/c1ccc(Br)cc1)c1ccc(-n2cc(CN3CCN(c4cc5c(cc4F)c(=O)c(C(=O)O)cn5C4CC4)CC3)nn2)cc1`, the growth was 92.2%.

Regarding `O=C1C(SCc2ccccc2)=C(Cl)CN1c1ccccc1`, the growth is 79.7%. Take `Nc1ccc(S(=O)(=O)Nc2ncccn2)cc1`: the growth is 109%. For `COc1ccc2c(c1)oc1c(C)c3c(c(C)c12)C(=O)N(CCOS(C)(=O)=O)C3=O`, the growth was 127%. Consider `O=C(Nc1nc2ccccc2[nH]1)C(=O)Nc1nc2ccccc2[nH]1`, for which the growth is 103%. With `Nc1c(C(=O)Nc2cccc(C(F)(F)F)c2)sc2nc3c(cc12)CCCCC3`, the growth is -9.93% (active). Under `COC(=O)c1nc(=S)[nH]c(C(=O)OC)c1C(=O)c1ccccc1` stands 97.3%; under `CCOC(=O)c1cn2ncnc(Oc3ccc(NC(=O)NCCN4CCN(C)CC4)c(Cl)c3)c2c1C`, 45.4%. For `O=C(CN1CCOCC1)Nc1ccc(-c2nc3ccccc3s2)cc1` the value was -6.69% (active); for `CCCn1c(=S)sc2c(NNC(C)=O)nc(C)nc21`, 93.1%. For the compound `S=c1nc2oc(-c3ccccc3)c(-c3ccccc3)c2c(/N=C\c2ccco2)[nH]1`, the growth is 91.6%.

In the case of `COc1ccc2c(CCCC(c3ccccc3)c3ccccc3)c3[n+](cc2c1OC)CCc1cc2c(cc1-3)OCO2`, the growth is -73% (active). For `Cn1/c(=N/NC(N)=S)ccc2ccccc21` the value was 24.9%; for `Clc1ccc(-c2nc(-c3ccco3)cn3ccnc23)cc1`, -5.8% (active); for `NCc1c(O)ccc2ccccc12`, 93.9%.

With `CC(Nc1c(C#N)cnc2ccc(-c3cncc(O)c3)cc12)c1ccccc1` (configuration not stated), the growth is -37% (active). For `O=C(O)c1cn(C2CC2)c2cc(N3CCN(C(=O)c4cc(-c5ccc(Cl)cc5)nc5ccccc45)CC3)c(F)cc2c1=O` the value was 99%; for `O=C1N(C[P+](c2ccccc2)(c2ccccc2)c2ccccc2)CCCN1C[P+](c1ccccc1)(c1ccccc1)c1ccccc1`, 105%; for `COc1ccc(Oc2nc(Nc3ccc(N4CCOCC4)cc3)ncc2NC(=O)c2cc(OC)cc(OC)c2)cc1`, 86.6%.

Regarding `O=C(CSc1nnc(-c2cccs2)n1-c1ccccc1)Nc1ccccc1`, the growth was 49.1%. For `O=C1CCCCCCCCC(O)C(O)CCCC(c2cccs2)O1` (configuration not stated) the value was 95.5%.

`COC(=O)C(CCC(=O)CCl)N1C(=O)c2ccccc2C1=O` (configuration not stated): the growth was 32.1%. Under `OC(CBr)c1ccnc2ccccc12` (configuration not stated) stands 100%; under `Cc1cc(N2CCCC2)nc(N(CCNc2ccnc3cc(Cl)ccc23)Cc2ccco2)n1`, 13.3%. Under `Cn1ccnc1C(=O)C(=O)Nc1ccc(CC(=O)Nc2ccccc2)cc1` stands 109%.
